FMDV inh: blocks foot and mouth disease virus; AID 1159524; Potency, µM (titrated, usually from 57.9 µM), inactives show top-dose activity change, negative = inhibition, usual class: inhibitors; FMDV antiviral cell-based qHTS; actives 1.2% (n = 410,000); calls by dose curve; tested in HEK293T cells; note: read-out not given here; potency is the fitted concentration of half-maximal effect; nearly all actives have a fitted effect of over 45% in size
HCMV inh: blocks human cytomegalovirus replication; HFF cells, HCMV-luciferase reporter, 72 h; hits give low values; activity change, negative = inhibition, % at 57.5 µM; actives 4.5% (n = 410,000); in the data active = activity change below about -60%; inconclusive = no clear call, values can overlap the other calls; inactive = above about -39%
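Inhibition of viral replication was scored as loss of reporter luminescence in HFFs infected with HCMV-luciferase (MOI 1 PFU/cell) for 72 h; compounds tested at 2 doses, normalized to buffer and Salinomycin controls.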
VACV Venus inh: inhibitors of vaccinia virus (Venus reporter). Vaccinia virus Venus reporter expression, fluorescence. Potency, µM (series often up to 36.5 µM), for inactives: at the top dose activity change, negative = inhibition, most hits filed as inhibitors. actives 0.46% (n = 330,000). AID 720580; calls by dose curve; tested in A549 cells; note: potency is the fitted concentration of half-maximal effect; nearly all actives have a fitted effect of over 30% in size
HCV inh: blocks hepatitis C virus | Potency, µM (top dose mostly 41.8 µM), inactives show at the highest dose activity change, negative = inhibition, actives largely listed as inhibitors | Huh7.5.1 HCVcc-Cre infection, luciferase reporter, 44 h | actives 3.4% (n = 340,000); active = well fitted inhibition curve with a large enough effect; inconclusive = small, poorly fitted or top-dose-only effect, or another doubt; inactive = no such curve, though single readings can be large or run the other way; note: potency is the fitted concentration of half-maximal effect
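Cells (1,000/well) were plated 4 h before compound, then infected with HCVcc-Cre virus (~0.5 moi). After 44 h further culture, infection was read as luciferase luminescence following a 15 min substrate incubation at room temperature.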
Vaccinia mCherry: vaccinia inhibition (mCherry reporter). Vaccinia virus mCherry reporter infection, fluorescence. Potency, µM (top dose mostly 36.5 µM), inactives show top-dose activity change, negative = inhibition, actives largely listed as inhibitors. actives 0.63% (n = 310,000). AID 720579; calls by dose curve; tested in A549 cells; note: potency is the fitted concentration of half-maximal effect; nearly all actives have a fitted effect of over 35% in size
* = called active by the depositor; [ ] = remark or other dose. In the library only some 7.3% were active in any assay of this set; here they are far more common. % is set by controls: 0 for no effect and ±100 for the full control effect.

`CC(=O)c1[nH]c(C)c(C(=O)N2CCCC(Nc3cccc(F)c3)C2)c1C` (stereo not drawn) gave FMDV inh -1%, HCMV inh -31 and HCV inh 14%.
`Oc1ccc(C[C@@H]2CNCCN2CCc2cc(C(F)(F)F)cc(C(F)(F)F)c2)cc1` gave FMDV inh 0%, HCMV inh 12, VACV Venus inh 10µM*, HCV inh inconclusive and Vaccinia mCherry 14µM*.
For O=C(COC(=O)c1cc([N+](=O)[O-])ccc1N1CCOCC1)Nc1ccc(Cl)cn1 the results were FMDV inh -22%, HCMV inh -102*, VACV Venus inh 28µM*, HCV inh inconclusive and Vaccinia mCherry inconclusive.
For COc1ccc2c(c1)/C(=C/c1cnc[nH]1)C(=O)N2 the results were FMDV inh 15%, HCMV inh -97*, VACV Venus inh 7.1µM*, HCV inh inconclusive and Vaccinia mCherry 3.5µM*.
O=C(CCc1ccccc1)NC(=S)Nc1ccccc1[N+](=O)[O-] was read as FMDV inh 5%, HCMV inh 15 and HCV inh -14%.
CCOC(=O)N1CC=C2C(C#N)=C(N)C(C#N)(C#N)[C@H](c3cccs3)C2C1 (stereo partly drawn) was read as FMDV inh inconclusive, HCMV inh -26, VACV Venus inh -18%, HCV inh -13% and Vaccinia mCherry -25%.
`COc1cc(OC)c(/C=C/c2nc3ccccc3o2)c(OC)c1` gave VACV Venus inh -10% and Vaccinia mCherry -12%.
For CN([C@@H](Cc1ccc(OS(=O)(=O)c2cccc3cnccc23)cc1)C(=O)N1CCN(c2ccccc2)CC1)S(=O)(=O)c1cccc2cnccc12 the results were FMDV inh -19%, VACV Venus inh -11%, HCV inh 2.8µM* and Vaccinia mCherry -4%.
For CC(=O)c1ccc(F)c(-c2cc(C)cc3c2OC(CNC(=O)c2cnc4ccccn4c2=O)C3)c1 (stereo not drawn) the results were FMDV inh 16%, VACV Venus inh inconclusive and Vaccinia mCherry inconclusive.
CC(C)C[C@H]1CN(CCCC[C@H]2CNC(=O)C(=O)N2Cc2ccccc2)C(=O)C(=O)N1CCC1CCCCC1 was read as FMDV inh -13%, HCMV inh -18, VACV Venus inh -4% and Vaccinia mCherry -15%.
For C=CCC[C@@H](CCCCC)OC(=O)/C=C/[C@H](O)[C@@H](O)C[C@H](O)CC=C the results were FMDV inh -17%, HCMV inh -23, VACV Venus inh -11% and Vaccinia mCherry 6%.
`COc1ccccc1N1CCN(C(c2ccc(Cl)cc2)c2nnnn2C(C)(C)C)CC1` (stereo not drawn) gave FMDV inh inconclusive, HCMV inh -66*, VACV Venus inh 8% and HCV inh inconclusive.
`NCC12CC3CC(C1)CC(c1ccc(Br)cc1)(C3)C2` gave FMDV inh inconclusive, HCMV inh -1, VACV Venus inh 22µM*, HCV inh 13µM* and Vaccinia mCherry inconclusive.
For CC(=O)c1ccc(N2CCN(C(=O)/C=C/c3ccc(S(=O)(=O)NCc4ccco4)cc3)CC2)cc1 the results were FMDV inh inconclusive, HCMV inh -66*, VACV Venus inh -14%, HCV inh inconclusive and Vaccinia mCherry -9%.
`Cc1ccc2c(c1)/C(=C/c1ccco1)C(=O)N2` gave FMDV inh 2%, HCMV inh 19, VACV Venus inh -21%, HCV inh 11µM* and Vaccinia mCherry -25%.
For COc1cccc(C(=O)C[n+]2cccc3cc(OC)ccc32)c1 the results were FMDV inh -8%, HCMV inh 24 and HCV inh 12%.
For CCOc1ccccc1C(=O)Nc1ccc(S(=O)(=O)Nc2ncccn2)cc1 the results were FMDV inh 5%, HCMV inh 18, VACV Venus inh -4%[7.34 µM] and Vaccinia mCherry -14%[7.34 µM].
C/C(=N\NC(=O)c1ccc(NS(=O)(=O)c2cccs2)cc1)c1ccc(Cl)cc1 was read as FMDV inh -14%, HCMV inh 22, VACV Venus inh -9%, HCV inh inconclusive and Vaccinia mCherry -20%.
For Cc1cccnc1NC(=O)c1ccc(COc2ccccc2)o1 the results were FMDV inh 4%, HCMV inh 11 and HCV inh -3%.
Screening COc1ccc(-c2nc(-c3ccc4c(c3)OCO4)[nH]c2-c2ccc(OC)cc2)cc1 returned FMDV inh inconclusive, HCMV inh -102*, VACV Venus inh inconclusive, HCV inh 8.9µM* and Vaccinia mCherry inconclusive.
Screening O=C(NNC(=S)NC(=O)c1ccc(Br)cc1)c1cccc([N+](=O)[O-])c1 returned FMDV inh -13%, HCMV inh -105* and HCV inh -15%.
`CCCNC(=O)c1ccc(COc2ccc(C(C)(C)C)cc2)o1` gave FMDV inh -14%, HCMV inh 3, VACV Venus inh -24%, HCV inh 13µM* and Vaccinia mCherry inactive.
`Oc1c(C(c2ccc(Cl)cc2)N2CCCC2)cc(Cl)c2cccnc12` (stereo not drawn) gave FMDV inh -28%, HCMV inh inconclusive, VACV Venus inh inconclusive, HCV inh inconclusive and Vaccinia mCherry 13µM*.
OC(COC(c1ccc(Cl)cc1)c1ccc(Cl)cc1)CN1CCc2ccccc2C1 (stereo not drawn) was read as FMDV inh -30%, HCMV inh -35, VACV Venus inh -24%, HCV inh 13µM* and Vaccinia mCherry -23%.
For Oc1cccc2ccc[n+](CC(O)Cn3c4ccccc4c4ccccc43)c12 (stereo not drawn) the results were FMDV inh 0%, HCMV inh -21, VACV Venus inh inconclusive, HCV inh 22µM* and Vaccinia mCherry -9%.
For Fc1ccc(N=C2NN=C(c3cc(F)ccc3F)CS2)cc1 the results were FMDV inh 23%, HCMV inh -34, VACV Venus inh inconclusive, HCV inh inconclusive and Vaccinia mCherry inconclusive.
COc1cccc(C(C)(O)c2nc(-c3ccc(OC)nc3)cs2)c1 (stereo not drawn) was read as FMDV inh inconclusive, HCMV inh -62*, VACV Venus inh -13% and Vaccinia mCherry inactive.
Screening CCOc1ccccc1C(=O)Oc1cc(C)[nH]c(=O)c1[N+](=O)[O-] returned FMDV inh -17%, HCMV inh 21, VACV Venus inh 1%, HCV inh 4% and Vaccinia mCherry -4%.
CC(Oc1cccc(Cl)c1)C(=O)Nc1cc(S(=O)(=O)N2CCOCC2)ccc1N1CCCC1 (stereo not drawn) was read as FMDV inh -3%, HCMV inh 11 and HCV inh -5%.
`O=C(CSCc1ccc(F)cc1)N1CCN(c2ccccc2)CC1` gave FMDV inh 12%, HCMV inh 0, VACV Venus inh -5%, HCV inh 1% and Vaccinia mCherry -9%.
Screening Nc1cc(S(=O)(=O)Nc2ccccc2Cl)ccc1N1CCOCC1 returned FMDV inh 19%, HCMV inh -30 and HCV inh inconclusive.
Cc1cc(-c2ccc(S(=O)(=O)Nc3ccc(Cl)cc3C)cc2)on1 was read as FMDV inh -10%, HCMV inh -78*, VACV Venus inh -26% and Vaccinia mCherry -24%.

Screens deposited in PubChem BioAssay by National Center for Advancing Translational Sciences (NCATS).
